# Source: PubChem BioAssay (Columbia University Molecular Screening Center)
# In the library only some 1% were active in any assay of this set; here they are far more common.
# VCAM1 TNFa inh – reduces TNF alpha induced VCAM1 expression in HUVEC | inhibition, % at 2 µM | 0.48% of 95,000 active | HUVEC TNFa-induced VCAM-1 immunofluorescence, high-content imaging;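 active means inhibition above the batch mean plus 3 SD, with images confirmed as a hit by eye, cut at about 37% in these data; inconclusive means inhibition above that limit but hit not confirmed in images; inactive means inhibition not above that limit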;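 further: 0% = TNF-stimulated DMSO wells and 100% = unstimulated control wells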
# F-actin modifier – alters cytoskeleton assembly in HUVEC cells; HUVEC TNFa F-actin phalloidin imaging, high content; inhibition, % at 2 µM; 0.18% of 91,000 active; AID 836;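 active means inhibition above the batch mean plus 3 SD and confirmed as a hit by visual image inspection, cut at about 30% in these data, passing the limit was not always enough; inconclusive means above the inhibition threshold but rejected on visual inspection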
# TNFa cytotox – toxic to HUVEC cells under TNF alpha stimulation | AID 848 | HUVEC TNFalpha-stimulated, Hoechst cell count, imaging | cell count reduction, % at 2 µM | 0.17% of 93,000 active;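 active means cell count reduction exceeding the screen mean by over 5 SD, scaled to untreated wells per plate, cut at about 78% in these data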;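 further: cells counted after 24 h of TNF alpha exposure following the 1 h pretreatment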
# E-sel TNF inh – blocks E-selectin expression induced by TNF alpha. HUVEC TNFa-induced E-selectin immunofluorescence, high content. inhibition, % at 2 µM. 0.71% of 120,000 active;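 active means inhibition above the batch mean plus 3 SD, and confirmed as a hit on visual image review, cut at about 43% in these data; inconclusive means passes the inhibition cutoff but fails visual image review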;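 further: 0% = TNF-stimulated DMSO wells and 100% = unstimulated control wells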
# * marks the source's active call; other numbers are inactive results; ? = inconclusive; / = no result given.
SMILES,VCAM1 TNFa inh,F-actin modifier,TNFa cytotox,E-sel TNF inh
O=C(Nc1ccc2c(c1)CCC2)c1cnccn1,-6,3,-13,-2
CCCCCOc1ccc(Br)cc1/C(C)=N/NC1=NCCN1,48,49*,51,4
COc1ccc(OC)c(CCNC(=O)CSc2ccsc2[N+](=O)[O-])c1,/,/,/,77*
O=C(Nc1nccs1)c1cccc(N2C(=O)c3cccc4c([N+](=O)[O-])ccc(c34)C2=O)c1,62*,-6,-1,-13
CCC(C)Nc1nc(OC(C(F)(F)F)C(F)(F)F)nc(OC(C(F)(F)F)C(F)(F)F)n1 (configuration not stated),-2,7,-5,43*
COc1ccc(S(=O)(=O)Nc2cccc(S(=O)(=O)N3CCCCCC3)c2)cc1,/,/,/,71*
O=C(CCn1c(=O)oc2ccccc21)N1CCN(C(c2ccccc2)c2ccccc2)CC1,-8,10,-7,/
COC(=O)Cc1[nH]nc2c1C(c1cccc(OC)c1OC)C(C#N)=C(N)O2 (configuration not stated),/,/,/,-12
Cn1c(NCCN2CCCCC2)cc(=O)n(C)c1=O,/,/,/,81*
COCCN1C(=O)N(c2cccc(C)c2)C(=O)C1CC(=O)Nc1ccc(F)cc1 (configuration not stated),8,-12,-7,80*
Cc1ccccc1OCC(=O)Nc1ccc2c(c1)COC2=O,-2,36*,-33,-35
Cc1ccc(NC(=O)c2ccc(OC(=O)CCN3C(=O)c4ccccc4C3=O)cc2)cc1,0,-9,6,44*
Clc1ccc(CSc2ncccn2)cc1,4,-3,-4,-6
Cc1cc[n+](CCC(=O)O)c2ccccc12,-2,/,-12,23
O=C(c1cccc(F)c1)N1CCN(c2cc(N3CCCCC3)c(F)cc2[N+](=O)[O-])CC1,-5,16,15,51*
c1ccc(COc2ccc(OCCCNC3CCCC3)cc2)cc1,6,3,-6,16
CSc1nc(-c2ccccc2)nn1C(=O)c1ccc(Cl)cc1,14,2,-6,-9
COc1ccc(CCN2CNc3c(c(=O)n(C)c(=O)n3C)C2)cc1,/,/,/,-27
Cc1ccc(C)c(N(C(=O)Cn2nnc3ccccc32)C(C(=O)NCc2ccco2)c2ccncc2)c1 (configuration not stated),-4,-12,10,/
C=CCn1c(SCC(=O)NCc2ccccc2)nnc1-c1ccccc1O,-5,22,1,40*
CCOC(=O)Nc1nc(-c2ccccc2)c(C(=O)c2ccccc2)s1,78*,0,58,-8
COc1ccc(-c2cnnn2-c2ccc(N)cc2)cc1OC,17,5,-17,13
CCOC(=O)CC(=O)CSc1nc2c(sc(=S)n2-c2ccccc2)c(=O)[nH]1,-45,4,-18,/
COC(=O)CSc1nc(N)nc(C)c1Br,10,-29,-4,63*
COc1ccc(/C=N/NC(=O)COc2ccccc2-c2ccccc2)cc1,2,-39,59,-15
SMILES,VCAM1 TNFa inh,F-actin modifier,TNFa cytotox,E-sel TNF inh
Cc1nc(S(=O)(=O)NC2CCCCC2)c(C#N)c(C)c1Cl,10,6,-22,-2
COC(=O)c1cc2oc(C)cc2n1CC(=O)N1CCCc2ccccc21,0,18,-23,71*
CC(C)c1noc2ncc(C(=O)c3cc(Cl)cc(Cl)c3O)cc12,16,-7,26,5
COc1cc(/C=N/Nc2nc3ccccc3[nH]2)cc(Br)c1OCC(=O)N(C)C,/,/,/,-11
CCOc1cc(C(=O)Nc2cccc3ncccc23)cc(OCC)c1OCC,18,53*,30,/
CC(NC(=O)COc1cccc(Br)c1)C(=O)O (configuration not stated),-13,43,-2,77*
CCn1nnnc1-c1ccc(OC)c(S(=O)(=O)NCc2ccccc2)c1,4,26,0,88*
COc1ccc(-n2nc3c(c2NC(=O)c2ccc(Br)cc2)CS(=O)C3)cc1 (configuration not stated),-3,-14,13,/
COc1cc(NC(=S)N2CCN(CCO)CC2)c(OC)cc1Cl,/,/,/,-33
O=C(O)c1c[nH]c2ccc(S(=O)(=O)N3CCOCC3)cc12,55*,24,-8,/
Cc1ccc(NC(=O)CSc2nc3ccccc3c3nc(CCc4c(C)n[nH]c4C)nn23)cc1F,-13,4,-6,82*
CCCn1nc([N+](=O)[O-])c(C(C#N)c2nc3ccccc3s2)c(Cl)c1=O (configuration not stated),51*,-25,-13,-10
Cc1c(NC(=O)c2c(F)cccc2F)c(=O)n(-c2ccccc2)n1C,8,1,-9,30
COc1ccc(NC(=O)C2CCCN2S(=O)(=O)c2ccc(F)cc2)cc1 (configuration not stated),2,1,-17,/
CCc1ccc(NC(=O)CCn2c(=O)oc3ccccc32)cc1,/,/,100*,/
O=C(COc1ccc(/C=N/NC(=O)C(=O)N2CCCCCC2)cc1)Nc1ccccc1Cl,/,/,/,70*
Cc1cc(-n2nc(C)cc2C)nc(NS(=O)(=O)c2ccccc2)n1,/,/,/,58*
C=CCn1c(SCc2c(C)noc2C)nc2cc(C(=O)O)ccc2c1=O,/,/,/,16
O=C(NCCN1CCCC1)C1COc2ccccc2O1 (configuration not stated),-24,-11,7,-2
CC(C)(C)c1ccc(C(=O)CS(=O)(=O)c2ccccc2)cc1,-15,-7,17,25
CCOc1ccc(OCC)c(NC(=O)CN2CCN(c3cccc(C)c3)CC2)c1,/,/,/,95*
COc1cc2[nH]c(-c3ccc(C)cc3)cc(=O)c2cc1OC,/,/,/,-16
Cc1ccc(Cl)cc1NC1=C/C(=N\S(=O)(=O)c2cccs2)c2ccccc2C1=O,91*,9,28,29
NC(=O)c1ccc(-c2ccc(Br)cc2)o1,-8,-3,-10,43*
CCc1n[nH]c2c1C(=O)CC(C)(C)C2,6,2,-11,54*
SMILES,VCAM1 TNFa inh,F-actin modifier,TNFa cytotox,E-sel TNF inh
CCN(CC)c1ccc(NC(=O)CN2CCN(c3nc(C)cc(C)n3)CC2)cc1,/,/,/,-20
CNC(=S)N=Nc1c(O)[nH]c2ccc(C(C)C)cc12,/,/,/,68*
CCS(=O)(=O)N1CCN(S(=O)(=O)c2ccc(F)cc2)CC1,-9,6,/,8
COc1ccc(-c2nnc(SCC(=O)c3ccc[nH]3)n2-c2ccccc2)cc1,/,/,/,-5
Cn1c(NC(=O)c2ccccc2)cc(=O)n(C)c1=O,4,4,-10,/
C=C1C(=O)C=C2CN(C(=O)c3ccccc3)[C@@](Cc3ccc(F)cc3)(C(=O)OC)[C@@H]12,/,/,/,100*
O=C(c1ccc(S(=O)(=O)NCC2CCCO2)cc1)N1CCc2ccccc21 (configuration not stated),3,-2,-1,-32
CCC1=NC(c2ccccc2Cl)N(O)C1(C)C (configuration not stated),59*,-9,70,10
Cc1ccc(S(=O)(=O)Oc2ccc(/C=N/NC(=O)c3nn(C)cc3[N+](=O)[O-])cc2)cc1,/,/,/,7
COc1ccc(S(=O)(=O)Cc2ccc(C(=O)NC(C)C)o2)cc1,15,5,-23,/
CC1C/C(=C/c2ccncc2)C(=O)/C(=C/c2ccncc2)C1 (configuration not stated),/,/,/,100*
